About 83,000 compounds went through this panel and 20% of them were active in at least one assay; those are over-represented in the sample as a whole.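 Interpretation: 100, growth as untreated; towards 0, rising growth inhibition; 0, no net growth; 0 to -100, cell death. Compounds scoring below 10 were considered active.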 Calls of active or inactive are those of the source.

For this assay, the system named is HL-60(TB) leukemia. Put plainly: NCI-60 one-dose screen, 48 h (100 = growth as untreated, 0 = no growth, -100 = all killed). The conditions noted are these: 10 µM unless noted.
On to `CCOc1cc(/C=C/C(=O)C(C(=O)/C=C/c2ccc(OC(=O)CNc3nnc(C)s3)c(OCC)c2)C(=O)CNc2nnc(C)s2)ccc1OC(=O)CNc1nnc(C)s1`, for which the growth was -46.4% (active).

For `FC(F)(F)C1=NNC(c2ccc3ccccc3c2)=NN1`, the growth is 101% (inactive).

For the molecule `O=C(Cc1ccc(-c2ccc(OCCN3CCOCC3)cc2)cn1)NCc1ccccc1`, the growth is -31.2% (active).

Take `COc1ccc(-c2nnc(SCC(=O)NC3=NN=C(c4ccccc4)CS3)o2)cc1`: the growth was 90.9% (inactive).

Take `CNCCOc1nc2c3cnccc3cc(-c3cc(OC)c(OC)c(OC)c3)c2c2ccncc12`: the growth was -25.8% (active).

Regarding `CC(=O)Nc1scc[n+]1Cc1ccccc1`, the growth was 55.3% (inactive).

As to `Nc1nc(-c2ccccc2Br)nn1-c1nc2ccccc2s1`, the growth is 99.3% (inactive).

Consider `CCOC(=O)Nc1nccs1`, for which the growth is 100% (inactive).

Consider `O=C(Nc1ccc(-n2cc(-c3ccncc3)c(-c3ccc(O)c(Cl)c3)n2)cc1)c1cc(C(F)(F)F)cc(C(F)(F)F)c1`, for which the growth is 84.4% (inactive).

Take `O=S(=O)(Nc1ccc(Br)cc1)c1ccc(-c2cnc(C3CC3)o2)cc1`: the growth is -36% (active).

Regarding `O=C(O)CCCN1C(=O)/C(=C/c2cn(-c3ccccc3)nc2-c2ccc([N+](=O)[O-])cc2)SC1=S`, the growth was 83.4% (inactive).

For `CCn1cc(-c2cc(-c3ccc(Cl)cc3)nc(N)n2)c(-c2ccc(Br)cc2)n1`, the growth is 77.7% (inactive).

As for `COc1ccccc1-c1ccc2nc(NC(=O)Nc3cc(C(F)(F)F)cc(C(F)(F)F)c3)sc2c1`, the growth was -34.5% (active).

For the molecule `COC(=O)N[C@H]1CCc2c(Cl)c(OC)c(OC)c(OC)c2-c2ccc(SC)c(=O)cc21`, the growth was -42.4% (active).

For the molecule `Cc1ccc(NS(=O)(=O)c2ccc3c(c2)C(=O)CC(c2ccc(C(=O)C(C)C)cc2)N3)cc1C` (stereo not given), the growth was 61.4% (inactive).

In the case of `C=C(C)[C@@H]1CC[C@]2(CO)CC[C@]3(C)[C@H](CC[C@@H]4[C@@](C)(CCCN)[C@H](C(=C)C)CC[C@]43C)[C@@H]12`, the growth is -54.7% (active).

Consider `CC(=O)c1sc2c(c1OC(=O)c1ccc(Cl)cc1Cl)c(=O)n(-c1ccccc1)c(=S)n2-c1ccccc1`, for which the growth is -31.9% (active).

`NS(=O)(=O)c1ccc(NC(=O)/C(=C\c2ccc(Cl)cc2Cl)NC(=O)c2ccccc2)cc1`: the growth was 84.8% (inactive).

Take `Clc1ccc(/C=C2\CCCC3=C2N=C2SC=NN2C3c2ccc(Cl)cc2)cc1` (stereo not given): the growth is 91.1% (inactive).

For `O=C(/C=C/c1sc(Cl)nc1Cl)c1ccc(Br)cc1`, the growth is 71.4% (inactive).

On to `CC(C)NC(=O)N1C(=O)CCC1NNC(=O)c1ccc([N+](=O)[O-])cc1` (stereo not given), for which the growth was 107% (inactive).

With `Cn1ccnc1C(=O)/C=C/c1ccccc1`, the growth was 8.05% (active).

For the molecule `CN1CCN(Cc2ccc(NC(=O)c3cncc(C#Cc4cncc5ncccc45)c3)cc2C(F)(F)F)CC1`, the growth is -3.29% (active).

`CCOC(=O)NC1=NCC(C)(C)S1`: the growth was 67.9% (inactive).

Turning to `CC(C)C[C@H](C(=O)O)N(C)C(=O)[C@@H]1CCCN1C(=O)[C@H](C)OC(=O)[C@H](CCC(N)=O)NC(=O)[C@@H]1CCC(=O)N1`, the growth was 85.8% (inactive).

For `O=C(/C=C/c1ccc2ccccc2c1)Nc1ncc(Cc2ccccc2)s1`, the growth is 94.4% (inactive).

In the case of `C[C@@H](C[C@H](CCO)c1cc(C(F)(F)F)cc(C(F)(F)F)c1)c1ccc2ccccc2c1`, the growth was 93.5% (inactive).

As for `COc1cnc2c(c1)C(=O)c1c-2n(CCCN2CCOCC2)c(=O)c2cc(F)ccc12`, the growth was -10.2% (active).

Consider `COC(=O)c1ccc2c(C(=Nc3ccc(N(C)C(=O)CN4CCN(C)CC4)cc3)c3ccccc3)c(O)[nH]c2c1`, for which the growth is 70.8% (inactive).

Regarding `CCn1cc(C(=O)N/N=C/c2ccccc2)c(=O)c2cc(F)c(N3CCNC(C)C3)c(F)c21` (stereo not given), the growth was 18.1% (inactive).

In the case of `CCCCc1n(Cc2ccc3ccccc3c2)c2ccccc2[n+]1Cc1ccc2ccccc2c1`, the growth is -59.2% (active).

Take `O=C(/C=C(O)/C=C/c1ccc(SC(F)(F)F)cc1)/C=C/c1ccc(SC(F)(F)F)cc1`: the growth is 81.9% (inactive).

In the case of `O=C(Oc1cccnc1)c1ccsc1Nc1ccnc(C(F)(F)F)c1`, the growth was 25.9% (inactive).

For the molecule `N=c1sc2ccccc2n1CC(=O)O`, the growth was 114% (inactive).

For `CC(C)(C)c1nn(-c2ccccc2)c2c1CC1(CN2Cc2ccc(Cl)cc2)C(=O)c2ccccc2C1=O`, the growth is 90.8% (inactive).

On to `CC([C@H]1CCC2C3CCC4C(=O)C(NC=O)=CC[C@]4(C)C3CC[C@@]21C)N(C)C` (stereo not given in full), for which the growth is 1.54% (active).

Turning to `CCCCCCCCCCCCCCCCCCOc1ccc(CC(=O)OCC[N+](C)(C)C)cc1`, the growth is 2.32% (active).

For the molecule `O=c1oc2c(cc1-c1ccc([N+](=O)[O-])cc1)C(O)Oc1ccccc1-2` (stereo not given), the growth is 71.9% (inactive).

With `O=C(O)C(CCc1ccccc1)NCc1ccccc1` (stereo not given), the growth is 110% (inactive).

For the molecule `O=C(COc1ccc(-c2nc3cc(Cl)c(Cl)cc3[nH]2)cc1)N=Nc1c(O)[nH]c2ccc(Cl)cc12`, the growth was 55.5% (inactive).

The values are drawn from PubChem BioAssay (NCI).
